These results are taken from PubChem BioAssay AID1508600 (Functional Genomics Laboratory (NCATS/FGL), 2020).

About 3,700 (7%) of roughly 53,000 sequences were called active. Shown is part of a subset that was picked to be rich in actives. A number with no mark means an inactive call.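 The calls were made as follows: active = gene knockdowns whose robust z-score for IL-1 alpha signal is at least 2 or at most -2, so actives lie on both sides; inactive = the rest.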

A short description of this assay: Components of the Cytosolic LPS Sensing Pathway: Gene Identification via Genome-wide siRNA Screen.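 Also: robust z of the log signal after scaling to non-targeting control siRNA wells of the plate.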 The note with it: RAW264.7 macrophages, IL-1a HTRF, actives lie on both sides, screened at 100 nM (by protocol), cells primed 5 h with Pam3CSK4 first. The procedure, abridged: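 Mouse macrophage line RAW264.7 is transfected with siRNA (100 nM final), grown 48h, primed with TLR ligand Pam3CSK4 5 h and given intracellular LipidA 24 h. IL-1a in supernatant is read by HTRF and viability by luminescence.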
As to GGCUGUCUUCUGAUCAAUUTT against Adamts3, the z-score was 2.42 (active).

As to GGUGAUGAUGAUGUCUUUGTT against B3gnt7, the z-score is 1.93. The same measure for GGAAAUCUAUUUCAUUGACTT against Zcchc10: 0.956; for GGAUUUUCACAUUGCAUCUTT against Dmrtc1a: 1.49. Turning to GCAGAGGAUAUAAAACAAGTT against Pde2a, the z-score was -0.86.

GGAACUAGAAGAAAUGUUATT against Mrps9: the z-score was 0.768. The same measure for GGGCAACAAGGAGUACUCATT against Prss45: -1.88; for CGGGAAGCUAUCAUCAAAATT against Rgs13: 0.12.

As for GGUCCUGAAGAUACAUAUUTT against Taf2, the z-score is -2.42 (active). The same measure for GCGUGUUCGCUUCUUGCUATT against Trub2: -0.614; for CCACAGACUCUUAAUUAGATT against Ap3b1: -2.14 (active); for GGGAUUUCGAGAGACUAGCTT against Dock9: -0.487. For the sequence GGGCAAAUUAGAGACCAAGTT against Nwd2, the z-score was 0.692. The same measure for GGUAUUUGCUGAACUGUUUTT against Ckmt1: -0.931; for GAACUGAAGAAGCAGAUUGTT against Isg15: 0.601; for CCCAAGAAACUUCGCUUCCTT against Ehmt1: -0.551. The same measure for GGCUACAAGGAGAAGUUUGTT against Traf3: 2.02 (active); for CCGUCAAAACAUUACCAUUTT against Hmcn2: -0.363. The same measure for GGAUUAGGUCAUUAUUAGGTT against Kcne3: -0.202. With GCAGUAUAAGAAUUUCAUGTT against Thada, the z-score is -0.325. The same measure for GCUUUUUACAGGAUAUACATT against Zfp644: -0.143. Consider GGCAAGAAAAAUCAGAUUGTT against Cyld, for which the z-score was 3 (active). Consider GCUCCUAUCCACAAUGCUGTT against Radil, for which the z-score is -0.0853. The same measure for CCUUACCCAGCAAUAAAAATT against Thegl: 0.379. The same measure for CCUAAUUGUAGUAGUACUATT against Olfr117: -0.955; for CAUCUUUCAUCAAAUAACUTT against Krtap31-2: 2.49 (active). For GGAGUUAGAUGCCCUCAAGTT against Trappc6a, the z-score is -0.796.

For the sequence GGACCUGAGUUAGGAGAAUTT against Zfp105, the z-score is -2.06 (active). The same measure for GCAUCAUCGUGGGAAACCUTT against Olfr1284: 0.331; for GGUCUUAAUCUCAGGAUGATT against Car5a: -0.294. The same measure for GGCCUGCCGGAGAUAAAGATT against Tex43: -0.759; for CGUCAUGCAUUUUUCUAAATT against Trim24: 0.489. For the sequence GCACUUUGUAUGUCUAUCUTT against Tnfaip1, the z-score was 2.28 (active). The same measure for GGGAGAUGAGUUUUCUGAUTT against Cyp2c70: 1.15. The same measure for GGCAGCAAGUUUUUUAAUCTT against Cap1: 0.464; for GGUGGAGAAGCAGAUGCUUTT against Nek2: 2.25 (active). The same measure for GGGAACAAAAACAUAAAAGTT against Otub2: -1.17; for AUUCAUUGGGAAAAAUUAUTT against Olfr127: -2.38 (active). As to GGACAAUCUGAUUCAAGUATT against Ms4a2, the z-score was 0.104. With CGAGGAUUUCUGUUACUUATT against Lyst, the z-score was 1.19.

As to GGAGUUCGCACAGAAAUUCTT against Dhdh, the z-score is -0.619.

As to GGAUCAAUGAAAAUGAGAATT against Fzr1, the z-score is -0.0554. Turning to GGAAUUUUCAAGGAACAAUTT against Il1rapl2, the z-score was -1.8. The same measure for CCUGCACACCAAGUAUCUGTT against Ccl6: -0.252; for GGCGAAAGUAAGACAAAGUTT against Ric8a: 0.708. Turning to CCACAGUAUCAUGUAACUATT against Il1a, the z-score was -2.23 (active). With GGAAGUGGAACACAUGAUCTT against Zfp346, the z-score is -0.449.

For the sequence GGCACUGAUAAGAAGUACCTT against Dnah1, the z-score is 0.772. GGGAAUGCUUAUGUAGGCATT against Aldh3b1: the z-score was -1.03. On to GGACUCCAAGAUCAUGGUCTT against Pnck, for which the z-score was 1.07.

GGUUUUGACAUCACAUUCUTT against Mtfr2: the z-score was 1.34. GGCACAAUUUCUUUGAAUCTT against Ophn1: the z-score is 0.885. Consider GGUGAAUCAGACAUACUAUTT against Snupn, for which the z-score is 3.31 (active). For the sequence GGUGUUUAAGGAUGAACAATT against L3mbtl3, the z-score was 0.104. Turning to GCCCGCACAAUCGUACUUUTT against Ccl28, the z-score is -1.2. The same measure for GGAAUUUAAGGUGUUCACATT against Lcn3: -0.197; for GCCACAAGAUACCAUCAGATT against Bex1: -1.66; for “GGUACAUGAAGAAAAGUAATT against Lrrc19”: -0.243. For the sequence GGUAUGUCUAAGAAAACCATT against Pi4ka, the z-score was 0.173.

In the case of GGCCAUGGUGGCGUGUUAUTT against Egln2, the z-score is -0.524. As to GCAUCCUUGACCGAUACUATT against Psmb2, the z-score was -2.78 (active).

Regarding GGUGGAAUUCAUUUUGACATT against Dnajb6, the z-score is -0.42.

As for GCAGUUACGUUAGUUAAUATT against Plekha1, the z-score is 1.1. Take GCAUGAUGGUGCGCUUAAGTT against Ngdn: the z-score was -0.187. For GGAAGUUUGUAGAGUAUGUTT against Xylt1, the z-score was -0.187.

As for GCUGCACAUUGUCCAUUAUTT against Car12, the z-score is 2.3 (active). The same measure for CCUAUGUUUGGUGAUUAUGTT against Alg6: 0.264.

On to GGAUCUUGAGUUGGAGUCCTT against Nupr1l, for which the z-score was -0.319. Consider GCAAUUUAAGUUUAGGAGATT against Heatr1, for which the z-score is -0.215.

With CGAAGAAAACCAUAAGGACTT against Bdnf, the z-score is -0.876. The same measure for “GCUUAAGCAGUGAUAAUAATT against B230317F23Rik”: -1.65; for CCUGAAGGGUCUGGCAAAATT against Zfp804a: 0.66; for GGAUUUUGUCGGCAAGGCCTT against Ap5s1: -3.12 (active). The same measure for GGGUUGCUACUCACAAUGUTT against Syngr2: 0.244; for GCUAUGUGGGUUGUGCUAUTT against Olfr1361: 0.734; for CCCUAAAACCAAAUGUACATT against Tet2: 1.7.

For the sequence GGACAUUCUUUAAGAAGAUTT against Tjp3, the z-score is -0.584.

Take GGUGGCACUCUUUCAGAUCTT against Dennd1a: the z-score was 2.08 (active). The same measure for GCUCUGCUAACUUACAUCUTT against Mtmr11: 1.75; for GCGAGAUUGGUGCAAAACUTT against Grem1: -1.43; for GGACUUUUCUGCUAUUUACTT against Kcnh2: -0.471. Consider GGACCUAGUGCGUUCCAAATT against H1f7, for which the z-score is 2.92 (active). The same measure for GGACUCAAAACCAUUUACATT against Dram1: -1.13; for GGAUUCGAGUGGUAACAAGTT against Nmral1: 0.617; for GGCUCAAGGAACAUGAGGCTT against Gtsf2: -0.0452. For the sequence GCUAAGUUCCAAGGCGACCTT against Serpinh1, the z-score is 2.77 (active). Regarding CCAUACACAACAUUCCAGATT against Slc39a11, the z-score is 0.0339.

Take GGUUGGGCUGCCAAGUUUGTT against Fdx1: the z-score was 1.96. The same measure for GGAUGAUGUUCCCAUGCAATT against Cdca7l: -0.45; for CGUACCAUGGUCAAGACGUTT against Tpcn1: 0.692; for CUUAAAGGAAUCCUGGUGGTT against Fam169b: 0.0229. The same measure for GCCGUUUUAUGUGGCAGAATT against Slc35d3: 0.141; for GCGCAACUAAAACAGAUUGTT against Eif2ak1: 2.2 (active). For GCCUGUUUAGAAUUAGAGATT against Plekhs1, the z-score was 0.135. The same measure for GGAAAAGCAGACUUGCACCTT against Npm2: 0.228; for GGUGUGAUUGAAGAAGCGGTT against Gpr37: -0.463.

As to CGACCUUAAGCUAAGCAGUTT against Aff3, the z-score is 1.18. Regarding GGAAUACCAGGCCUUCCUUTT against B4galnt1, the z-score is -0.886. Consider CCUCGAUUAUAGCAAUACUTT against Slc16a14, for which the z-score is 1.36.

Take GGUGCAGGACCAUUUCCAUTT against Slc10a6: the z-score was 3.25 (active). Regarding GAAAUGUCCAUCCAAAAGCTT against Sprr2k, the z-score is 0.602. The same measure for GGAUUAGGAAUCACAGUAGTT against Fam78a: 0.675; for CCUUAUAGUCCAGUAUUUUTT against Slf2: 2.71 (active); for GGCCAAAAAGGAGGCACCATT against Rps15: 0.662. Turning to GCAUUUUAAUGCGCCAGUUTT against Atp2c1, the z-score is -0.164. Consider GGGAGCUUUGGAAAUUUUATT against Zbtb3, for which the z-score is 0.451. With CCUCUCCUGCUCUGACAUATT against Olfr933, the z-score is 0.541.
